According to PubChem BioAssay (NCI):
Several values for one entry are separate records, joined by “and”; a condition that tells them apart may be missing. Equal values may be shown once. Compounds without any hit were thinned out: in the full panel of roughly 83,000, 20% have a hit.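 The endpoint reported here, percent growth, reads 100 for growth as untreated, 0 for no net growth and -100 for all cells dead.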 Activity calls are given as the source filed them. Rule for the calls: active = growth percent below 10; inactive = the rest.

Tests used:
Assay in all cases: NCI-60 one-dose screen, 48 h (100 = growth as untreated, 0 = no growth, -100 = all killed)
[1] = tested on: NCI/ADR-RES ovarian; conditions: 10 µM
[2] = tested on: T-47D breast; conditions: 10 µM
[3] = tested on: BT-549 breast; conditions: 10 µM
[4] = tested on: MDA-MB-435 melanoma; conditions: 10 µM
[5] = tested on: SW-620 colon; conditions: 10 µM
[6] = tested on: MCF7 breast; conditions: 10 µM unless noted
[7] = tested on: HCT-116 colon; conditions: 10 µM
[8] = tested on: HCC-2998 colon; conditions: 10 µM
[9] = tested on: KM12 colon; conditions: 10 µM

Measured: growth

O=C(O)c1cc(Cc2ccc(O)c(C(=O)O)c2)ccc1O (tested in a mixture with another compound)
inactive: [1] 75.7% | [2] 53.1% | [3] 73.8% | [4] 72.7% | [5] 64.6% | [6] 46.4% | [7] 45.1% | [8] 53.9% | [9] 65.9%

O=C1CCC(=O)N1SC(Cl)(Cl)Cl
inactive: [1] 110% | [2] 118% | [3] 104% | [4] 102% | [5] 100% | [6] 97.2% | [7] 106% | [8] 103% | [9] 105%

COc1cc(/C=C\[N+](=O)[O-])ccc1O
7.29% (active) and 67.5% (inactive): [5]
inactive: [1] 83.4% and 98.4% | [2] 32.5% and 71.1% | [3] 56% | [4] 78.5% and 51.3% | [7] 59.3% and 32.9% | [8] 100% and 83.1% | [9] 80.2% and 77.4%
9.85% (active) and 23.9% (inactive): [6]

C[CH2][Hg][S]c1ccccc1C(=O)O
active: [1] -13.9% | [2] -80% | [3] -73.4% | [4] -12.7% | [5] -87% | [7] -88.9%
inactive: [8] 59.8%

CC12OOC(c3ccccc31)c1c2ccc2ccccc12 (stereo not drawn)
inactive: [1] 50.3% | [4] 46.2% | [6] 48.5%
active: [2] -28.8% | [3] -82.2% | [5] -52.1% | [7] -94.5% | [8] -91.7% | [9] -53.1%

CS(=N)(=O)CCC(N)C(=O)O (stereo not drawn)
inactive: [1] 100% | [2] 111% | [3] 99.2% | [4] 99.8% | [5] 103% | [7] 97.1% | [8] 92.7%

O=C(CBr)Nc1ccc(Cl)cc1
active: [5] 9.26%
inactive: [1] 94.5% | [2] 67.8% | [3] 116% | [4] 87% | [7] 54.4% | [8] 112%

O=C(CBr)Nc1ccccc1
inactive: [1] 103% | [2] 92.6% | [3] 87% | [4] 102% | [5] 59.9% | [6] 68.6% | [7] 84.7% | [8] 105% | [9] 102%

COc1cc([N+](=O)[O-])c2ncccc2c1[N+](=O)[O-]
inactive: [1] 81.7% | [2] 50.9% | [3] 98.2% | [4] 44.8% | [7] 14.4% | [8] 102% | [9] 20.3%
active: [5] -61.5%

O=S(=O)(F)c1ccc(Cl)cc1
inactive: [1] 109% | [2] 105% | [3] 112% | [4] 108% | [5] 100% | [7] 106% | [8] 83.2%

CC[C@@]1(O)C[C@H](OC2CC(N(C)C)C(O)C(C)O2)c2c(cc3c(c2O)C(=O)c2c(O)ccc(O)c2C3=O)[C@H]1C(=O)OC (stereo partly drawn)
active: [1] -64.1% | [2] -42% | [3] -80.2% | [4] -95.7% | [5] -90.5% | [7] -70.5%

COc1ccc(/C=C\[N+](=O)[O-])cc1OC
13.2% (inactive) and 0.137% (active): [7]
inactive: [1] 91.3% and 86.9% | [2] 62.8% and 42.3% | [3] 92% and 70.3% | [4] 12.3% and 31.1% | [5] 37.7% and 55.6% | [8] 61% and 54.3%

CN(C)CC1(N)C(=O)NC(=O)NC1=O
inactive: [1] 107% | [2] 89.4% | [3] 111% | [4] 103% | [5] 106% | [7] 92.9% | [8] 99.4% | [9] 101%

C=NCC#N
inactive: [1] 102% and 107% | [2] 98.8% and 93.6% | [3] 103% and 89.3% | [4] 100% and 113% | [5] 100% and 115% | [7] 98.2% and 107% | [8] 100% and 125% | [9] 99.4% and 109%

O=c1[nH]c2ccccc2n1C1CCN(CCCC(c2ccc(F)cc2)c2ccc(F)cc2)CC1
-0.627% (active) and 25.7% (inactive): [9]
-81% (active) and 19% (inactive): [4]
-21.1% (active) and 19.2% (inactive): [5]
inactive: [1] 48.3% and 23.7% | [2] 55.7% and 10.2% | [3] 35.8% and 18.5%
active: [7] -68.6% and -39.9% | [8] 7.86% and -80.1%
